Compound activity (PubChem BioAssay)
Tau fluor cs = counter-screen for tau fibril formation inhibitors | Potency, µM (series often up to 57.7 µM) | tau K18 P301L Alexa594 fluorescence, heparin fibrillization | 280,000 tested, 0.93% active; note: nearly all actives have a fitted effect of over 55% in size
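Human tau K18 P301L (15 uM unlabeled, 0.24 uM Alexa 594-labeled) in 100 mM sodium acetate pH 7 with 20 uM heparin, 6 hr at 37 C. ThT 30 uM added, 1 hr ambient; Alexa 594 FP and total fluorescence read at 555/632 nm.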
CBFb-RUNX1 inh = inhibitors of human CBF-beta and RUNX1 interaction; AlphaScreen CBFb-His/RUNX1-biotin binding, biochemical; Potency, µM (doses to about 59.8 µM), usual class: inhibitors; 230,000 tested, under 10 active; AID 1477
Target sequence (Q01196 whole entry, looked up): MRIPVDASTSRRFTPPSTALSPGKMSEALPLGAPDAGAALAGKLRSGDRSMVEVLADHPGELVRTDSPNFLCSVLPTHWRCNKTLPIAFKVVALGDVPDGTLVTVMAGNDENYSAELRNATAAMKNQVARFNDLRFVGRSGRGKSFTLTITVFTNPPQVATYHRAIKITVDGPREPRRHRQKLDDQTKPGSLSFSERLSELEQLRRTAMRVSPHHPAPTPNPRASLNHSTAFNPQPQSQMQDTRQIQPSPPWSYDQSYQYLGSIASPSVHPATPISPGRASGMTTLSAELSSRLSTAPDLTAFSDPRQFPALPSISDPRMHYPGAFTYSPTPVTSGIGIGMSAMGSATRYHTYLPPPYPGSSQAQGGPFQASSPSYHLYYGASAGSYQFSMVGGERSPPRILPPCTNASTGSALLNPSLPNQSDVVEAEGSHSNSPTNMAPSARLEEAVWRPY
Target sequence (Q13951 whole entry, looked up): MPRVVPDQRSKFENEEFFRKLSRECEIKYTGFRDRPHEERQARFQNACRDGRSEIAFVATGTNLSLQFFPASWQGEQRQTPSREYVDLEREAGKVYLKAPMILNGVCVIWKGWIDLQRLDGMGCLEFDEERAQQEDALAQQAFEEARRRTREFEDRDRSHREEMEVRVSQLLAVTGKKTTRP
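Room-temperature protein-protein interaction test with 30 nM each of His-tagged CBF-beta and biotinylated RUNX1, 15 min with compound, then 90 min with nickel plus streptavidin beads. Signal read in AlphaScreen mode.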
Tau fibril FP = tau fibrillization inhibition (FP). P10636. K18 P301L tau heparin fibrillization, Alexa594 FP, 6 h. Potency, µM (highest dose often 57.7 µM), most hits filed as inhibitors. 280,000 tested, 0.39% active; note: nearly all actives have a fitted effect of over 55% in size
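Heparin (20 uM) drove fibril formation of recombinant tau K18 P301L, 15 uM unlabeled with 0.24 uM Alexa 594 label, for 6 hr at 37 C in 100 mM sodium acetate pH 7. Fluorescence polarization (555/632 nm) read 1 hr after 30 uM ThT.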
Lamin A splicing = changes lamin A minigene splicing in HeLa cells. HeLa LMNA splicing GFP/RFP minigene ratio, 48 h. Potency, µM (top dose mostly 46.1 µM), actives largely listed as inhibitors. 200,000 tested, 0.01% active; active = well fitted inhibition curve with a large enough effect in the signal ratio, with a control signal flat, not every such curve was filed as active; inconclusive = small, poorly fitted or top-dose-only effect, or effect the other way, or a change in a side signal; the % refers to the signal ratio
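S3 HeLa cells stably expressing lamin A-EGFP splicing minigene plus DsRed2, 600 cells/well, 48 h compound exposure at 37C. Laser-scanning cytometry; analysed as GFP (500-530 nm)/RFP (575-640 nm) total intensity ratio; 0.5% DMSO vehicle.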
KDM4E inh = inhibitors of human JMJD2E histone demethylase; B2RXH2; JMJD2E catalytic domain, FDH-coupled NADH fluorescence (FDH is formaldehyde dehydrogenase); Potency, µM (top dose mostly 57.1 µM), hits mostly inhibitors; 230,000 tested, 1.6% active; AID 2147; active = well fitted inhibition curve with a large enough effect, not every such curve was filed as active; inconclusive = small, poorly fitted or top-dose-only effect, or another doubt; inactive = no such curve, though single readings can be large or run the other way; note: nearly all actives have a fitted effect of over 50% in size
Tau fibril ThT = blocks human tau fibril formation measured by thioflavin T | recombinant tau K18 P301L (four-repeat tau fragment), heparin-induced fibrillization, ThT fluorescence | Potency, µM (highest dose often 57.4 µM), most hits filed as inhibitors | 270,000 tested, 2.1% active; note: nearly all actives have a fitted effect of over 55% in size
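Aggregation was driven by heparin (20 uM final) acting on recombinant tau […] bearing P301L in 100 mM sodium acetate pH 7; fibrils were detected with Thioflavin T.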
Hits are given with their value; . = inactive; ? = inconclusive; / = not tested or not shown; [ ] = remark or other dose. Only some compounds are listed: those with a hit (about 3.2% of all), similar ones and a draw of the others. Unless noted, calls come from the whole dose curve; as a rule, active = well fitted curve in the direction sought with a large enough effect; inconclusive = small, poorly fitted or top-dose-only effect, or another doubt; inactive = no such curve, though single readings can be large; an effect the other way counts as inactive or inconclusive.

SMILES	Tau fluor cs	CBFb-RUNX1 inh	Tau fibril FP	Lamin A splicing	KDM4E inh	Tau fibril ThT
COc1cc(OC)cc(-c2nnc(Sc3ccc(C=O)cc3[N+](=O)[O-])o2)c1	?	.	.	?	.	25µM
CCN(CC)c1ccc(/C=N/NC(=O)c2c[nH]c3ccccc23)cc1	12.6µM[quencher]	.	.	.	.	5.01µM
COc1ccc(CN(C)S(=O)(=O)c2nnc(NC(=O)C(C)C)s2)cc1OC	.	/	.	/	/	.
O=C1/C(=C\c2ccccn2)SC(=S)N1Nc1ncc(C(F)(F)F)cc1Cl	.	.	?	.	.	28µM
Cc1ccc(N=Nc2c(O)c3ccccc3[nH]c2=O)c(S(=O)(=O)N(C)C)c1	.	.	.	/	.	?
COc1ccc(NC(=O)/C(C#N)=C/C=C/c2ccco2)cc1	.	.	.	?	.	7.1µM
CCc1ccc(NC(=O)c2cc(CN3CCOCC3)on2)cc1	.	/	.	.	/	.
COc1cc(/C=C2\Oc3cc(O)ccc3C2=O)ccc1O	.	.	.	/	?	?
COc1cc(/C=N/N2C(=O)CSC2=S)ccc1O	.	.	.	.	.	14µM
CN1/C(=C/C(=O)CSc2ccccc2C(=O)O)C(C)(C)c2ccccc21	?	.	.	/	.	?
Cc1ccccc1S(=O)(=O)NC1OC(=O)C(Cl)=C1Cl (stereo unspecified)	.	.	28µM	?	.	28µM
CC1=NN(c2nc(-c3ccccc3)cs2)C(=O)C1N=Nc1ccccc1 (stereo unspecified)	?	.	.	/	.	2.2µM
O=C(Nc1nnc(S(=O)(=O)N2CCCCC2)s1)c1ccc(Cl)cc1	.	/	.	.	/	2µM
Cc1cccc2cc(CN(Cc3ccco3)C(c3nnnn3CCc3ccccc3)C(C)C)c(=O)[nH]c12 (stereo unspecified)	.	.	.	?	18µM	.
CCOC(=O)c1c(C)oc2c1c(CN1CCN(C(=O)OCC)CC1)c(O)c1ccccc12	?	.	?	?	25µM	?
Cc1ccc(C2=NC(=O)/C(=C/c3cc(O)c(O)c(Br)c3)S2)cc1	2.8µM[quencher]	/	?	/	13µM	4µM
CC(C)c1nn2c(=O)cc(COC(=O)c3ccc(NC(=O)c4ccccc4Cl)cc3)nc2s1	.	/	.	?	/	.
COC(=O)/C=C/c1ccc(-n2cncn2)cc1	.	.	.	/	.	.
COc1cc(C2c3c(oc4ccccc4c3=O)C(=O)N2Cc2ccccc2Cl)ccc1O (stereo unspecified)	.	/	.	/	/	.
CCOc1ccccc1-c1nnc2n1N=C(c1ccccc1OC)CS2	/	.	/	/	/	/
C=CCOc1ccc2c(c1)C(=NO)c1cc(OCC=C)ccc1-2	?	.	?	?	.	7.9µM
CCc1cc[n+](-c2nc([O-])sc2C=O)cc1	.	.	?	?	.	?
O=C(CSC1=NCCS1)NC(NC(=O)CSC1=NCCS1)c1ccccc1	.	.	.	?	.	.
O=C1COc2cc(S(=O)(=O)CCC(=O)N3CCN(c4cccc(Cl)c4)CC3)c(Cl)cc2N1	.	/	?	.	/	?
COc1ccc(Oc2ccc(/C=N/NC(=O)c3cccnc3)cc2[N+](=O)[O-])cc1	?	.	.	.	.	.
SMILES	Tau fluor cs	CBFb-RUNX1 inh	Tau fibril FP	Lamin A splicing	KDM4E inh	Tau fibril ThT
O=C(O)c1ccc2c3c(cccc13)C(=O)N(c1ccccc1)C2=O	.	?	.	/	?	.
Cc1cc(CNC(=O)COc2ccccc2)c2ccccc2n1	.	.	.	/	.	.
COc1ccc(/C=N/Nc2ccccn2)cc1OC	?	.	.	/	.	?
CCC(C)n1c(=O)c2sccc2n2c(CCCC(=O)N3CCN(c4ccccc4)CC3)nnc12 (stereo unspecified)	.	/	.	/	/	.
CCCC(=O)NC(NC(=S)Nc1ccc(S(N)(=O)=O)cc1)C(Cl)(Cl)Cl (stereo unspecified)	.	.	.	.	.	.
c1ccc(-c2nc(-c3cccnc3)n[nH]2)cc1	.	.	.	.	.	.
O=C(Nc1ccc(N2CCCC2)cc1)c1cccc(F)c1	?	.	?	.	.	13µM
CC(C)c1ccc(Nc2cc(C(=O)NCCCN(C)Cc3ccccc3)c3ccccc3n2)cc1	?	/	.	?	/	.
Cc1nnc(N/N=C/c2ccco2)n1N	.	.	?	.	28µM	?
O=C(O)c1ccc(N/N=C/C2=Cc3ccccc3OC2)cc1	12.6µM[quencher]	.	.	/	?	3.98µM
COc1cc2c(cc1OC)CN(C(=S)Nc1ccc(Cl)cc1)CC2	.	.	.	/	.	.
COc1cccc(NC(=O)Nc2ccncc2)c1	.	.	.	/	.	.
C=CC(C)(C)c1[nH]c2ccccc2c1C1=C(O)C(=O)C(c2c[nH]c3c(CC=C(C)C)cccc23)=C(O)C1=O	16µM[quencher]	/	?	/	25µM	14µM
Cc1nc2ccc(N=NC3=C(O)CCCC3=O)cc2s1	.	.	.	.	.	13µM
COc1ccc(C(=O)ON=C2C=C(C)C(=O)C(C)=C2)cc1	.	.	.	/	.	.
O=[N+]([O-])c1ccc(CCNc2cccc3ccccc23)c([N+](=O)[O-])c1	?	.	.	.	?	?
Cc1ccc(Nc2ncnc3c2cnn3-c2ccc(C)cc2)cc1	.	/	?	?	/	.
CSc1ccc(C2C(C#N)=C(N)Oc3c2ccc(=O)c2c(C)oc(C)c32)cc1 (stereo unspecified)	?	?	?	.	?	25µM
CCNc1ccccc(-c2ccc3ccccc3n2)c1=O	.	.	.	.	.	?
NS(=O)(=O)c1ccc(NC(=O)COC(=O)c2cn(-c3ccccc3)nc2-c2ccccc2)cc1	?	.	11µM	/	?	.
Cc1ccnc(N/N=C/c2ccco2)n1	.	.	.	.	.	.
COc1cc(NS(=O)(=O)c2ccc(NC(=O)COc3ccc(Cl)cc3Cl)cc2)nc(OC)n1	.	/	.	/	/	.
O=C(O)C1Nc2c(O)cccc2C2C=CCC12 (stereo unspecified)	?	/	?	.	17.8µM	12.6µM
O=C(Nc1cccc(F)c1)N1CC=C(c2ccc(Cl)cc2)CC1	?	.	?	?	.	?
CCOc1ccc(Cc2nccc3cc(OCC)c(OCC)cc23)cc1OCC	.	.	.	?	.	.
SMILES	Tau fluor cs	CBFb-RUNX1 inh	Tau fibril FP	Lamin A splicing	KDM4E inh	Tau fibril ThT
Oc1cccc(Nc2nc(O)c(/C=C3\C=Nc4ccccc43)s2)c1	11.2µM[quencher]	.	.	/	.	3.98µM
O=C(Nc1cccc(C(F)(F)F)c1)Nc1ccc2snnc2c1	?	/	18µM	/	/	.
O=[N+]([O-])c1cccnc1N1CCC(c2cc(-c3cccc(C(F)(F)F)c3)n[nH]2)CC1	?	.	.	?	.	14µM
O=C1c2ccccc2-c2onc3c(Oc4ccccc4)cc(O)c1c23	?	/	.	.	.	18µM
CCCOc1ccc(C(=O)Nc2cccc(-c3nc4ccccc4[nH]3)c2)cc1	10µM[quencher]	/	25µM	/	/	?
Cc1c(Cl)c(C(=O)NNC(=S)NCc2ccco2)nn1C	.	.	.	.	?	.
